Tests used:
[1] = molecular target: Casein kinase I isoform gamma-2 (Homo sapiens) (UniProt P78368); conditions: at 1 µM
[2] = molecular target: Casein kinase I isoform gamma-3 (Homo sapiens) (UniProt Q9Y6M4); conditions: at 0.1 µM
[3] = molecular target: Casein kinase I isoform gamma-3 (Homo sapiens) (UniProt Q9Y6M4); conditions: at 1 µM
[4] = molecular target: Cyclin-dependent kinase 1 (Homo sapiens) (UniProt P06493); conditions: at 0.1 µM
[5] = molecular target: Cyclin-dependent kinase 1 (Homo sapiens) (UniProt P06493); conditions: at 1 µM
[6] = molecular target: Cyclin-dependent kinase 2 (Homo sapiens) (UniProt P24941); conditions: at 0.1 µM
[7] = molecular target: Cyclin-dependent kinase 2 (Homo sapiens) (UniProt P24941); conditions: at 1 µM
[8] = molecular target: Cyclin-dependent kinase 2 (Homo sapiens) (UniProt P24941); conditions: at 0.1 µM; remark: listed apart in the source
[9] = molecular target: Cyclin-dependent kinase 2 (Homo sapiens) (UniProt P24941); conditions: at 1 µM; remark: listed apart in the source
[10] = molecular target: T1, CDK3/Cyclin E (Homo sapiens) (UniProt P24864+Q00526); conditions: at 0.1 µM
[11] = molecular target: T1, CDK3/Cyclin E (Homo sapiens); conditions: at 1 µM
[12] = molecular target: Cyclin-dependent kinase 4 (Homo sapiens) (UniProt P11802); conditions: at 0.1 µM
[13] = molecular target: Cyclin-dependent kinase 4 (Homo sapiens) (UniProt P11802); conditions: at 1 µM
[14] = molecular target: Cyclin-dependent kinase 5 (Homo sapiens) (UniProt Q00535); conditions: at 0.1 µM
[15] = molecular target: Cyclin-dependent kinase 5 (Homo sapiens) (UniProt Q00535); conditions: at 1 µM
[16] = molecular target: Cyclin-dependent kinase 6 (Homo sapiens) (UniProt Q00534); conditions: at 0.1 µM
[17] = molecular target: Cyclin-dependent kinase 6 (Homo sapiens) (UniProt Q00534); conditions: at 1 µM
[18] = molecular target: Dual specificity protein kinase CLK2 (Homo sapiens) (UniProt P49760); conditions: at 0.1 µM
[19] = molecular target: Dual specificity protein kinase CLK2 (Homo sapiens) (UniProt P49760); conditions: at 1 µM
[20] = molecular target: Dual specificity protein kinase CLK3 (Homo sapiens) (UniProt P49761); conditions: at 0.1 µM
Dual specificity protein kinase CLK3 (Homo sapiens), sequence (P49761 whole entry, looked up): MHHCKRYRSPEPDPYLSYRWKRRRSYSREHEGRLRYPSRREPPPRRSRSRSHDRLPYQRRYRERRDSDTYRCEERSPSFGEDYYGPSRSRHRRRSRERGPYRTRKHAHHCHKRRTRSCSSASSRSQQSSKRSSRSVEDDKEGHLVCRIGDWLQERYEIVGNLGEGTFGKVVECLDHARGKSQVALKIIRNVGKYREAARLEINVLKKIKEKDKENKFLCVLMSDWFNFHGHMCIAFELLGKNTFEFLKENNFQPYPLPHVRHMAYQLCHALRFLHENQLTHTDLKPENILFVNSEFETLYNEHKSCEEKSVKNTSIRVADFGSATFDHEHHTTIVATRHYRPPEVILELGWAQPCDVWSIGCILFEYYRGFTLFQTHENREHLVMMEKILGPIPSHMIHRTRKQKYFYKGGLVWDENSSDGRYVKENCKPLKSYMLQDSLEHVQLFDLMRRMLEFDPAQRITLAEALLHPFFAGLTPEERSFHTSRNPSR

Casein kinase I isoform gamma-3 (Homo sapiens), sequence (Q9Y6M4 whole entry, looked up, canonical isoform): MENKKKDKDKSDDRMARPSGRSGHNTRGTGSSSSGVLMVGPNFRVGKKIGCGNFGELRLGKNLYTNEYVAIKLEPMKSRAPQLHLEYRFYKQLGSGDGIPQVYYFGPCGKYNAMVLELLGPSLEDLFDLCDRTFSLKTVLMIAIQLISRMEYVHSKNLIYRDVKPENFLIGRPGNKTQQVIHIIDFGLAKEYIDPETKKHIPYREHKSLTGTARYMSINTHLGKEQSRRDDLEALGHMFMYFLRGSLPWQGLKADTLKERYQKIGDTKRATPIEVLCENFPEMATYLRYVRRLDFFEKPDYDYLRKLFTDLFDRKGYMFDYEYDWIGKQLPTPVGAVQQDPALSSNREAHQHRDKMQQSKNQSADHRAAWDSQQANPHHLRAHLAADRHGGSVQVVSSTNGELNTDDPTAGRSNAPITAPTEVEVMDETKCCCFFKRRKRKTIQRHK
T1 sequence (P24864 whole entry, looked up): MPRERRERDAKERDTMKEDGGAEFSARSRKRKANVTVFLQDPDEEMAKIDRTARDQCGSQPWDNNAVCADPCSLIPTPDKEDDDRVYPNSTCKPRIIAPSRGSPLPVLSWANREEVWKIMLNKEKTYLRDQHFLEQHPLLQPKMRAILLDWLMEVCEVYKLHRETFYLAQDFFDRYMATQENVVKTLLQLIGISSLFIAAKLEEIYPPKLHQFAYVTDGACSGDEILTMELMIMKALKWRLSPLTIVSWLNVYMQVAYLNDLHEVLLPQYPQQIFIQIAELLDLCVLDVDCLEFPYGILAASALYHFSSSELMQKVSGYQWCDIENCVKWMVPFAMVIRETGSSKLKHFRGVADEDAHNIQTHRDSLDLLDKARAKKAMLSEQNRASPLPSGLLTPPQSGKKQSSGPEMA
T1 sequence (Q00526 whole entry, looked up): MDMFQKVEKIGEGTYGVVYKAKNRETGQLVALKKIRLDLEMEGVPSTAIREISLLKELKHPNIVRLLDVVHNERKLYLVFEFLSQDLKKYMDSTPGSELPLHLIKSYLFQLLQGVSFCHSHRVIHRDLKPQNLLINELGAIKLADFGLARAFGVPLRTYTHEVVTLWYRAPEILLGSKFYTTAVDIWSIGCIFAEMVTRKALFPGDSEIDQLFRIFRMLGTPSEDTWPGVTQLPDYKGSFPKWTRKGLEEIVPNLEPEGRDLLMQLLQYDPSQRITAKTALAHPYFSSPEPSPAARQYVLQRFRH
Cyclin-dependent kinase 4 (Homo sapiens), sequence (P11802 whole entry): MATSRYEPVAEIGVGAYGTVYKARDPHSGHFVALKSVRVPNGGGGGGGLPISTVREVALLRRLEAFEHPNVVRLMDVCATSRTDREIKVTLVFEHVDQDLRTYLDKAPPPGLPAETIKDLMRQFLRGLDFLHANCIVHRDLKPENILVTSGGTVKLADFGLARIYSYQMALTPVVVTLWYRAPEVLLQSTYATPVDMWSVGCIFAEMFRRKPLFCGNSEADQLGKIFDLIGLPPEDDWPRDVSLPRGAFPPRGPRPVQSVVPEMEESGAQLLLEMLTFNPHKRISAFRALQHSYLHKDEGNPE
Dual specificity protein kinase CLK2 (Homo sapiens), sequence (P49760 whole entry, looked up): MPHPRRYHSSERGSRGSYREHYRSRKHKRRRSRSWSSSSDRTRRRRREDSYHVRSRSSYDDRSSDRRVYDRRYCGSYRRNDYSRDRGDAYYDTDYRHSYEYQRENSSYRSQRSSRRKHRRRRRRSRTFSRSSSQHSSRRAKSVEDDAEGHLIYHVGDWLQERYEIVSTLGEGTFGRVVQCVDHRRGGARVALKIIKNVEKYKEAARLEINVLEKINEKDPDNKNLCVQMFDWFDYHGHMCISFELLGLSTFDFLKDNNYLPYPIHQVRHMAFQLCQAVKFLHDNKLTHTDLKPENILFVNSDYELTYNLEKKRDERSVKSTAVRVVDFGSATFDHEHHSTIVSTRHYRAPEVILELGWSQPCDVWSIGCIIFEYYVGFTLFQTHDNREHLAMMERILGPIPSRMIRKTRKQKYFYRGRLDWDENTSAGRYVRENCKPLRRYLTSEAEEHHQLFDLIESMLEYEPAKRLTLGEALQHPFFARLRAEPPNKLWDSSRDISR
Cyclin-dependent kinase 5 (Homo sapiens), sequence (Q00535 whole entry, looked up): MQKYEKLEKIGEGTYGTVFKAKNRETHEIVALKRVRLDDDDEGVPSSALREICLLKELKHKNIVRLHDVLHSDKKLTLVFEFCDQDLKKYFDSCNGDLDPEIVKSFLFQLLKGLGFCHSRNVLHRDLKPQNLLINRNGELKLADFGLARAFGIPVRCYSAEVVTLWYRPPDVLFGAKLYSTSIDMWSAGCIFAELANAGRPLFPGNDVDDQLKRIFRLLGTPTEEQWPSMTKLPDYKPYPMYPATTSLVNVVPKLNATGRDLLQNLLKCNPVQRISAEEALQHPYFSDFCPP
Cyclin-dependent kinase 1 (Homo sapiens), sequence (P06493 whole entry, looked up): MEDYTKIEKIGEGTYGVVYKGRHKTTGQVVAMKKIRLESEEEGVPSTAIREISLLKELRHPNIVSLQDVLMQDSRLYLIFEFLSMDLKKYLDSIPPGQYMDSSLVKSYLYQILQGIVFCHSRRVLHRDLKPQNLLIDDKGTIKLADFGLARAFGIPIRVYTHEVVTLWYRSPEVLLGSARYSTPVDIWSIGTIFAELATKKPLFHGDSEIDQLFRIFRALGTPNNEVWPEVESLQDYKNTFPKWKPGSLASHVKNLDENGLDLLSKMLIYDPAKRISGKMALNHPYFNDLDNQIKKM
Cyclin-dependent kinase 6 (Homo sapiens), sequence (Q00534 whole entry): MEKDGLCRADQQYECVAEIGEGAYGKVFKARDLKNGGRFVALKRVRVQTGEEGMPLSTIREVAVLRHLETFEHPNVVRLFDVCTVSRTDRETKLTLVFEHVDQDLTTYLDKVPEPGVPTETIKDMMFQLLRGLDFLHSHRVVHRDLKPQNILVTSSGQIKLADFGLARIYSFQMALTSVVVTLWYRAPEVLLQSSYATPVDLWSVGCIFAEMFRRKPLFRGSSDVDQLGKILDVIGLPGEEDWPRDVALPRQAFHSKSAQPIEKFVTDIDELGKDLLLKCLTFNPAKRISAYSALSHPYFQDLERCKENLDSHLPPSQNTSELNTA
Casein kinase I isoform gamma-2 (Homo sapiens), sequence (P78368 whole entry, looked up, canonical isoform): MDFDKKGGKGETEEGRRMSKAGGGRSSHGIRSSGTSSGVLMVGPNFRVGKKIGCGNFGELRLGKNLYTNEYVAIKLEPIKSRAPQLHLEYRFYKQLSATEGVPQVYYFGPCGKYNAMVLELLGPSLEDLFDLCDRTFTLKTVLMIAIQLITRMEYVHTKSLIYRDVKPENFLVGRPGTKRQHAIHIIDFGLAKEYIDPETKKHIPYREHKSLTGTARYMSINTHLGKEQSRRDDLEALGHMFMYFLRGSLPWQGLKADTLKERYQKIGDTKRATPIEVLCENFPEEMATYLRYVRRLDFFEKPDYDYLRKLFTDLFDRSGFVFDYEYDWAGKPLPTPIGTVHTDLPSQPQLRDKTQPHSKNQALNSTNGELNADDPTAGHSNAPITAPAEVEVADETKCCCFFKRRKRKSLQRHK

COc1ccc2ncnc(Nc3ccc(OCc4ccccc4)cc3)c2c1 gave an inhibition [1] of 2.03%, an inhibition [2] of -0.66% and an inhibition [3] of 1.41%. The inhibition [4] was 0.67%, the inhibition [5] was 1.75% and the inhibition [6] was 1.36%. It also gave an inhibition [7] of -4.84%, an inhibition [8] of 0.4% and an inhibition [9] of 1.13%. It also gave an inhibition [10] of 1.69%, an inhibition [11] of -1.97% and an inhibition [12] of 0.76%. The inhibition [13] was 0.15%, the inhibition [14] was 0.36% and the inhibition [15] was 0.72%. For the same compound, the inhibition [16] was -0.31%, the inhibition [17] was 1.08% and the inhibition [18] was 1.07%. The inhibition [19] was 0.25% and the inhibition [20] was 0.35%.

O=C(Nc1ccc(Oc2ccc3[nH]c(NC(=O)c4ccco4)nc3c2)cc1)Nc1cc(C(F)(F)F)ccc1F was tested, and the inhibition [1] was -2.38%, the inhibition [2] was -2.82% and the inhibition [3] was -2.32%. For the same compound, the inhibition [4] was -5.04%, the inhibition [5] was -3.69% and the inhibition [6] was -3.1%. The inhibition [7] was 3.18%, the inhibition [8] was -4.34% and the inhibition [9] was -4%. The inhibition [10] was -0.43%, the inhibition [11] was 0.77% and the inhibition [12] was -4.32%. For the same compound, the inhibition [13] was -2.74%, the inhibition [14] was -4.37% and the inhibition [15] was -4.57%. The inhibition [16] was -1.5%, the inhibition [17] was -3.48% and the inhibition [18] was 0.35%. The inhibition [19] was 0.71% and the inhibition [20] was -3.23%.

Work on [O-][S+]1CCN(Cc2ccc(-c3ccc4ncnc(Nc5ccc(OCc6ccccc6)c(Cl)c5)c4c3)o2)CC1 yielded an inhibition [1] of 1.66%, an inhibition [2] of 0.73% and an inhibition [3] of 4.22%. For the same compound, the inhibition [4] was 1.22%, the inhibition [5] was 1.4% and the inhibition [6] was 2.81%. The inhibition [7] was 2.09%, the inhibition [8] was 0.43% and the inhibition [9] was 1.73%. It also gave an inhibition [10] of -1.53%, an inhibition [11] of -1.44% and an inhibition [12] of 0.13%. For the same compound, the inhibition [13] was 3.22%, the inhibition [14] was 0.19% and the inhibition [15] was 0.51%. The inhibition [16] was -0.89%, the inhibition [17] was 0.14% and the inhibition [18] was -0.72%. The inhibition [19] was 0.49% and the inhibition [20] was 0.43%.

CCCN1CCCC(c2ccc(Nc3nc(Nc4cc(F)ccc4C(N)=O)c4cc[nH]c4n3)c(OC)c2)C1 (stereo not given) showed an inhibition [1] of 78.6%, an inhibition [2] of 44.3% and an inhibition [3] of 83.5%. For the same compound, the inhibition [4] was 0.12%, the inhibition [5] was 2.76% and the inhibition [6] was 2.13%. For the same compound, the inhibition [7] was 10.8%, the inhibition [8] was 3.57% and the inhibition [9] was 8.67%. It also gave an inhibition [10] of 4.8%, an inhibition [11] of 0.01% and an inhibition [12] of 3.53%. It also gave an inhibition [13] of 12.1%, an inhibition [14] of 0.43% and an inhibition [15] of 5.92%. For the same compound, the inhibition [16] was -2.09%, the inhibition [17] was 8.41% and the inhibition [18] was 67.3%. For the same compound, the inhibition [19] was 93.8% and the inhibition [20] was 4.01%.

Work on O=C1Nc2ccc(-c3cccnc3)cc2C1=Cc1cc(Br)c(O)c(Br)c1 yielded an inhibition [1] of 4.44%, an inhibition [2] of 3.31% and an inhibition [3] of 3.74%. The inhibition [4] was -0.12%, the inhibition [5] was 1.23% and the inhibition [6] was 2.18%. For the same compound, the inhibition [7] was 1.15%, the inhibition [8] was 3.46% and the inhibition [9] was 5.04%. The inhibition [10] was 0.27%, the inhibition [11] was 2.98% and the inhibition [12] was 3.31%. It also gave an inhibition [13] of 3.8%, an inhibition [14] of 1.01% and an inhibition [15] of 1.79%. For the same compound, the inhibition [16] was 5.85%, the inhibition [17] was 6.68% and the inhibition [18] was 32.2%. For the same compound, the inhibition [19] was 84.6% and the inhibition [20] was 7.23%.

Work on CN(C)CCCn1c(-c2nonc2N)nc2cnccc21 yielded an inhibition [1] of 4.54%, an inhibition [2] of 1.5% and an inhibition [3] of 3.26%. For the same compound, the inhibition [4] was 1.58%, the inhibition [5] was 2.19% and the inhibition [6] was 2.53%. For the same compound, the inhibition [7] was -3.59%, the inhibition [8] was 4.53% and the inhibition [9] was 6.13%. The inhibition [10] was 4.24%, the inhibition [11] was -0.71% and the inhibition [12] was 3.12%. It also gave an inhibition [13] of 4.13%, an inhibition [14] of 1.36% and an inhibition [15] of 1.99%. For the same compound, the inhibition [16] was -4.78%, the inhibition [17] was 1.95% and the inhibition [18] was 2.66%. The inhibition [19] was 2.51% and the inhibition [20] was 1.05%.

Cc1ccc(NC(=O)CC2CC2)cc1-c1ccc(C(=O)NCC2CC2)cc1 showed an inhibition [1] of 2.91%, an inhibition [2] of 0.5% and an inhibition [3] of 2.08%. The inhibition [4] was -0.23%, the inhibition [5] was 0.76% and the inhibition [6] was -1.15%. The inhibition [7] was -1.13%, the inhibition [8] was 1.18% and the inhibition [9] was 2.92%. The inhibition [10] was 1.73%, the inhibition [11] was -2.46% and the inhibition [12] was 1.69%. For the same compound, the inhibition [13] was 2.18%, the inhibition [14] was 0.04% and the inhibition [15] was 0.76%. The inhibition [16] was 1.72%, the inhibition [17] was 1.87% and the inhibition [18] was 0.47%. The inhibition [19] was 0.08% and the inhibition [20] was 1.44%.

CCn1c(-c2nonc2N)nc2ccc(F)cc21 showed an inhibition [1] of 5.68%, an inhibition [2] of 5.66% and an inhibition [3] of 3.59%. The inhibition [4] was 0.74%, the inhibition [5] was 1.27% and the inhibition [6] was 1.3%. The inhibition [7] was 7.59%, the inhibition [8] was 3.91% and the inhibition [9] was 5.8%. The inhibition [10] was 3.47%, the inhibition [11] was -3.51% and the inhibition [12] was 1.9%. The inhibition [13] was 2.11%, the inhibition [14] was 0.58% and the inhibition [15] was 0.39%. The inhibition [16] was 1.33%, the inhibition [17] was 2.18% and the inhibition [18] was 2.5%. For the same compound, the inhibition [19] was 0.59% and the inhibition [20] was 2.12%.

For Nc1nccc(-c2c(-c3ccc(F)cc3)nn3cc(C(F)(F)F)ccc23)n1, the inhibition [1] was 1.13%, the inhibition [2] was 0.79% and the inhibition [3] was 1.7%. For the same compound, the inhibition [4] was 1.22%, the inhibition [5] was 0.47% and the inhibition [6] was -0.36%. For the same compound, the inhibition [7] was -2.27%, the inhibition [8] was -0.77% and the inhibition [9] was 0.2%. It also gave an inhibition [10] of -0.58%, an inhibition [11] of -2.57% and an inhibition [12] of 0.37%. The inhibition [13] was 1.03%, the inhibition [14] was 0.43% and the inhibition [15] was -0.54%. The inhibition [16] was -0.93%, the inhibition [17] was -0.06% and the inhibition [18] was 1.36%. For the same compound, the inhibition [19] was -2.43% and the inhibition [20] was -0.16%.

For Cc1ccc(C(=O)NC2CC2)cc1-c1ccc2[nH]ncc2c1, the inhibition [1] was -3.39%, the inhibition [2] was -2.17% and the inhibition [3] was -1.12%. It also gave an inhibition [4] of 0.88%, an inhibition [5] of 2.1% and an inhibition [6] of 0.12%. For the same compound, the inhibition [7] was 4.69%, the inhibition [8] was -1.68% and the inhibition [9] was 0.18%. It also gave an inhibition [10] of -2.07%, an inhibition [11] of 0.41% and an inhibition [12] of -0.45%. It also gave an inhibition [13] of 1.78%, an inhibition [14] of 0.3% and an inhibition [15] of 2.44%. It also gave an inhibition [16] of -4.81%, an inhibition [17] of -2.84% and an inhibition [18] of -1%. The inhibition [19] was 0.36% and the inhibition [20] was -0.51%.

In the case of NS(=O)(=O)c1ccc(N/N=C2\C(=O)Nc3ccc(Cl)cc32)cc1, the inhibition [1] is reported as 3.33%, the inhibition [2] is reported as 1.35% and the inhibition [3] is reported as 3.48%. For the same compound, the inhibition [4] was 8.41%, the inhibition [5] was 42.5% and the inhibition [6] was 46.7%. It also gave an inhibition [7] of 102%, an inhibition [8] of 58.5% and an inhibition [9] of 80.5%. The inhibition [10] was 40.8%, the inhibition [11] was 83.7% and the inhibition [12] was 6.36%. For the same compound, the inhibition [13] was 28%, the inhibition [14] was 18% and the inhibition [15] was 61%. The inhibition [16] was 15.3%, the inhibition [17] was 56.7% and the inhibition [18] was 0.8%. It also gave an inhibition [19] of 2.45% and an inhibition [20] of 1.72%.

In the case of COC(=O)Nc1nc2cc(Oc3ccc(NC(=O)Nc4cccc(Br)c4)cc3)ccc2[nH]1, the inhibition [1] is reported as 1.6%, the inhibition [2] is reported as -0.42% and the inhibition [3] is reported as 1.82%. For the same compound, the inhibition [4] was 1.34%, the inhibition [5] was 2.26% and the inhibition [6] was 3.2%. It also gave an inhibition [7] of -0.87%, an inhibition [8] of 1.48% and an inhibition [9] of 2.15%. It also gave an inhibition [10] of 2.04%, an inhibition [11] of -4.35% and an inhibition [12] of 2.4%. It also gave an inhibition [13] of 2.61%, an inhibition [14] of 0.44% and an inhibition [15] of 1.22%. The inhibition [16] was -3.24%, the inhibition [17] was 0.22% and the inhibition [18] was 0.85%. The inhibition [19] was 1.48% and the inhibition [20] was 1.73%.

c1ccc(Nc2ncc(-c3ccccc3)o2)cc1 was tested, and the inhibition [1] was 5.31%, the inhibition [2] was 4.05% and the inhibition [3] was 4.99%. It also gave an inhibition [4] of 2.77%, an inhibition [5] of 4.54% and an inhibition [6] of 3.79%. It also gave an inhibition [7] of 10.5%, an inhibition [8] of 3.46% and an inhibition [9] of 12.3%. For the same compound, the inhibition [10] was 0.23%, the inhibition [11] was 5.78% and the inhibition [12] was 3.04%. It also gave an inhibition [13] of 11.5%, an inhibition [14] of 2.22% and an inhibition [15] of 10.4%. For the same compound, the inhibition [16] was 2.71%, the inhibition [17] was 21.7% and the inhibition [18] was 0.96%. It also gave an inhibition [19] of 3.74% and an inhibition [20] of -0.17%.

Source: ChEMBL document CHEMBL1961873, “Compounds: GSK PKIS; Assays: Nanosyn kinase panel” (2012)
